# According to the supplement of paper PMC3334620:
# The full ranking holds about 33,000 sequences; the median of “E-score (-0.5 to 0.5)” is about -0.041, and the highest 2% start at about 0.37. The list comes from a sample in which the highest values are over-represented; it also holds similar and randomly drawn sequences.
# Target: T1, Ecm22 (UniProt Q05958)
# T1 sequence: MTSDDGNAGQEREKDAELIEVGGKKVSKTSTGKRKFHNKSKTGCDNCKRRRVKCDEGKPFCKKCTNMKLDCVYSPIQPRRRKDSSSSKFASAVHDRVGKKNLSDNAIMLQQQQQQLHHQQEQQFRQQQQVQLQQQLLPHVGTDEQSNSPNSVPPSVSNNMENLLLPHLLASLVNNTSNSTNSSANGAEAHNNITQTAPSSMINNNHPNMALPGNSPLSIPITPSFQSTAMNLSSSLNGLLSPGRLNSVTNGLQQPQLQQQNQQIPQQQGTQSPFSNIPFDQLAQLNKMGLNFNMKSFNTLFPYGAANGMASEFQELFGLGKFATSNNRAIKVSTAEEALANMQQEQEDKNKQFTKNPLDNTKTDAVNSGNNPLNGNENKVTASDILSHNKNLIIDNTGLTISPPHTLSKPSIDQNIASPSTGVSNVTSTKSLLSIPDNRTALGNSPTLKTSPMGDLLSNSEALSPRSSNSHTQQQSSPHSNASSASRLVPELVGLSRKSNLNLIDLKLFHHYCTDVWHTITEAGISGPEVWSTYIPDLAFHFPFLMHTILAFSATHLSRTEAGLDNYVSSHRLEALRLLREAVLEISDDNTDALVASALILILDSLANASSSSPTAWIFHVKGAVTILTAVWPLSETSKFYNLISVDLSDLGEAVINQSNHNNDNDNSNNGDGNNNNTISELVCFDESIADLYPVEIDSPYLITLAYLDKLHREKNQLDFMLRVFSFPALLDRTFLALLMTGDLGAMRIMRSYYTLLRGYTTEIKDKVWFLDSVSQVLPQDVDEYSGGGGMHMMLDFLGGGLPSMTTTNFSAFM
# Assay: PBM E-score (8-mer binding enrichment) (E-score (-0.5 to 0.5)); higher = stronger / more preferred TF binding
# Conditions: protein concentration: 200 nM; construct: GST-full length
# Method: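 Universal 'all 10-mer' protein binding microarrays (Agilent AMADID 015681) probed with GST-tagged S. cerevisiae TFs (full-length or DBD) made by in vitro transcription/translation (PURExpress), about 100-200 nM. Bound TF was detected with fluorescent anti-GST. Each ungapped 8-mer (which stands for itself and its reverse complement) is scored by the PBM enrichment score (E-score), a modified Wilcoxon-Mann-Whitney statistic from -0.5 to +0.5, computed with the Universal PBM Analysis Suite. Scale: above 0.35 generally sequence-specific binding.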
row,Sequence,PBM E-score
1,TAATCGTA,0.418
2,CCCTTCCC,-0.234
3,AGGCAACT,-0.02
4,AGTATGAA,0.0349
5,ACTTCACG,-0.0496
6,CGTTTAGA,0.446
7,CACGAGAC,0.0819
8,AGTTTATA,0.15
9,ATACGATA,0.458
10,GCACGGCA,-0.0485
11,AGGCTTGC,-0.219
12,AACCGTTA,0.0731
13,CTGCGGGC,-0.163
14,ATATTTAA,0.0866
15,ATAAACGG,0.408
16,ATGGGAGG,-0.116
17,CTTCTGGC,-0.199
18,GCCTGCGC,-0.272
19,AAACTCCG,-0.112
20,GACGATGC,-0.0114
21,ACTTTGGG,-0.263
22,GGTCGTAC,0.482
23,ATCCTACC,-0.186
24,AGTTTACA,-0.0418
25,AGTACAAC,0.0262
26,AACCGAAT,0.284

row,Sequence,PBM E-score
1,CCACGAGC,-0.0179
2,AGGAGCCT,-0.308
3,CCCCTAGG,-0.307
4,CGATCTAG,0.00932
5,ATACGAAC,0.474
6,GTATCGAA,0.161
7,GCCGTTAA,0.24
8,ACCGTACT,0.285
9,AACCAAAG,-0.0743
10,AGTCAATG,-0.0767
11,GCTTCCCC,-0.098
12,CCTTCCTC,-0.0948
13,AGGTGAAC,0.0634
14,CCTGTACA,-0.174
15,CCGAACGA,0.357
16,ATTATACA,0.0593
17,CAAGCTTC,0.0567
18,CGGGTCGA,-0.00467
19,CGTACGAC,0.444
20,CTTTCGTA,0.428
21,ACCGAATA,0.18
22,GAATCGTC,0.14
23,GCGAGTAC,0.324
24,ATCTTTTA,0.0457
25,ACCGTCTG,-0.112
26,CGTTGGAG,-0.14

row,Sequence,PBM E-score
1,ACCGTTTG,0.287
2,ACTGTACC,-0.0754
3,GCGTCGCA,0.23
4,AACTAACG,0.141
5,TCTTTACA,-0.132
6,GAGTCACA,0.0764
7,AGTATATC,0.122
8,AGCGTTTG,0.031
9,ATGATGAC,-0.0358
10,AATCGTCT,0.0505
11,GTCGCTAA,0.289
12,ATGGAACG,0.402
13,CCGGTACG,0.448
14,CGCGTTAC,0.159
15,AAGCTCGC,0.297
16,CGAACGAG,0.428
17,CGGAACAA,0.168
18,CCGCAACC,-0.176
19,AGTGCTGG,-0.152
20,ACGACGGC,0.37
21,GTCGCTGA,-0.073
22,AAGAACGA,0.453
23,TCGGTTAA,0.387
24,GTCGCAGA,0.123
25,GCCGTTGA,-0.138
26,CAGTACGA,0.423

row,Sequence,PBM E-score
1,AGGTGCTG,-0.371
2,CGCGCGGC,0.225
3,CGTACAGA,0.382
4,ACCGAAAT,0.15
5,CATCCCCC,-0.207
6,GGTTCGAA,0.182
7,GGCTACCA,-0.2
8,AATCGTGC,0.221
9,CACCCCCG,-0.2
10,CAAACGAA,0.438
11,CGTAAAAC,0.367
12,ACATTTGA,-0.158
13,GCGTAAAA,0.217
14,AGGATTAG,-0.0677
15,ATCTCGTG,0.193
16,TACGAGCA,0.467
17,ACATGGGG,-0.282
18,CAGCGTCG,0.0918
19,ACTATACA,0.108
20,CTATCGTC,-0.0492
21,CCAACCAA,-0.0915
22,GTCGTTTA,0.491
23,TACGGACA,0.258
24,GGTTTACA,-0.0503
25,CTCGTTAA,0.437
26,AAGTAGCA,-0.137

row,Sequence,PBM E-score
1,ACGAACAA,0.38
2,AGTCGTAC,0.46
3,TCCTTAAA,-0.1
4,GACGACAC,-0.0609
5,CTGGGAAC,0.132
6,ATGGTACG,0.443
7,TAGGGAGA,-0.252
8,GCAGCCGC,-0.0784
9,TGGCACCA,-0.213
10,AAAACGAT,0.257
11,GAACGACC,0.451
12,CTACGGAC,-0.07
13,AATCGTTA,0.269
14,AGCAACAT,-0.112
15,AGCGTTCA,-0.121
16,CAGTTCCA,-0.0209
17,GACGGAGC,-0.0469
18,CTGTACGC,0.314
19,GCGAACGA,0.397
20,AGTACGTA,0.283
21,CGCAAGCG,0.142
22,ATACGTAT,0.374
23,CTCCGTAA,0.187
24,GCCGTTTA,0.421
25,CACCGTAA,0.277
26,CCGAGTTA,0.0641

row,Sequence,PBM E-score
1,ATGATACG,0.377
2,CCTCGTTA,0.402
3,CGTATACA,0.46
4,AGTATGGA,-0.115
5,CTGCTCTA,0.0645
6,ATGTACGC,0.112
7,CGTTCCAC,0.405
8,CGCGTAAG,0.165
9,AATGCAGC,-0.147
10,AACGACCT,0.385
11,CCGAGGAC,0.207
12,ACGTACAA,0.298
13,ACCCTTGG,-0.233
14,GGTTCCCA,-0.173
15,ACGAGACA,0.315
16,ACTCGTCC,-0.139
17,CGTACGTC,0.356
18,AGGAGTTG,0.0179
19,CTTGGACC,-0.134
20,CGGGAACC,0.0199
21,GATCCCGC,0.0461
22,GAACGAAA,0.43
23,GACGATAC,0.127
24,CACGAAGA,0.226
25,CCGACCAA,0.105
26,CGGTAAAA,0.228

row,Sequence,PBM E-score
1,AGAGAGCT,-0.169
2,AAAATACA,-0.0245
3,GGGAGAAA,-0.141
4,ACGCATCA,0.0479
5,AGACAGAA,-0.0147
6,GCCGTATA,0.463
7,GAGAGCAC,-0.00667
8,ATTGCTTC,0.0317
9,CGTTTAAG,0.429
10,CGAACGCA,0.242
11,CCTCGTAC,0.491
12,ATCCGTAC,0.363
13,TCGTAGAA,0.384
14,CGTACTAG,0.342
15,ACGCCACC,-0.0558
16,CTCCGCGC,-0.0267
17,CACGGACG,-0.0335
18,CGTAAAGC,0.348
19,ACACGGCA,0.108
20,CTTACGCA,0.0308
21,CATTTAGC,0.0683
22,AAATTCTG,-0.0343
23,AATCTTTA,-0.0885
24,CAACGATG,0.207
25,AGGGTACG,0.411
26,CGCGTATA,0.403

row,Sequence,PBM E-score
1,AACGATTA,0.382
2,GCGTACAA,0.243
3,AGACGATC,-0.0754
4,CCTTCGCA,0.183
5,GCTTACGA,0.386
6,CGCGGCTA,0.0813
7,TCCGTAAA,0.332
8,CGTCCGCC,-0.111
9,ATATCAAG,0.0598
10,CATACGGG,0.36
11,AACGAGAA,0.424
12,GTGACAGA,-0.0918
13,TCTGCTAA,-0.086
14,AGGTCGTC,0.106
15,CGTAAAAG,0.367
16,CTCCTCTC,-0.0778
17,CGTACCAG,0.397
18,GGTATGAC,-0.125
19,ACTGTACT,-0.12
20,AAGCTGGG,-0.271
21,CATCAGAG,-0.126
22,CGTATATC,0.439
23,AGTACCAC,0.0416
24,ATAACGAC,0.203
25,AGAACGAT,0.342
26,GTCCGAGA,0.253

row,Sequence,PBM E-score
1,TGCGACAA,0.141
2,AGACGAAG,0.0703
3,AGACGAAA,0.194
4,AAACGGGG,0.361
5,CAATTCGC,0.0698
6,CAGGCCTA,-0.218
7,AACTGGGC,-0.0689
8,AGGCTTTA,-0.133
9,ACGATCAG,0.224
10,CAAAAGGG,-0.181
11,ATTCAAGG,-0.157
12,CGACCTCG,0.183
13,GGTACTAA,0.0853
14,CATCGTCA,-0.0402
15,CACGAAAA,0.153
16,GACCGCGC,0.0551
17,AAACGAAC,0.454
18,ATTCTACA,0.0155
19,ACTCCATA,-0.195
